# Source: the supplement of paper PMC10338343
# ± gives the standard deviation. Whole data set: some 8,200 sequences, median “pre-steady-state target cleavage rate” near 0.024, cut for the highest 2% near 1.3. For the sample, the highest values were picked, then their nearest neighbours and some sequences at random.
# System: MIWI (PIWIL1) piRISC loaded with L1MC piRNA (30 nt)
# Assay: pre-steady-state target cleavage rate (min^-1); MIWI and MILI are mouse PIWI proteins and EfPiwi is from a freshwater sponge; tags in brackets are library labels; higher = faster piRNA-guided slicing of the target
# Details: guide: L1MC piRNA 5'p-UAACUAAAUACUAUGCAAGCUGUAGGUCCU
# Description: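 Cleave-'n-Seq: a library of target RNAs (target site embedded in constant flanks, ACAGCATTCCGCGTTAGTGATATCCG... 5' flank; DNA-blocked outside the site) at 0.1 nM was incubated with 1 nM active mouse MILI or MIWI piRISC (synthetic 5'-monophosphorylated piRNA guide) with or without 500 nM mouse GTSF1 at 33 °C for 1 min to 16 h. Uncleaved targets were sequenced and normalised to non-target controls, and the pooled three trials were fitted to a burst-and-steady-state model to give the pre-steady-state cleavage rate (min^-1; k3 is constrained to at most 1e-4). Sequence is the target site only; target names encode pairing extent (gX:gY) and contiguous / 1-mismatch / 2-mismatch / bulge geometry. Fits with R² ≤ 0 are excluded.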
# [1] = auxiliary factor: 500 nM mouse GTSF1
# [2] = auxiliary factor: none (no GTSF1)
Sequence,pre-steady-state target cleavage rate [1],pre-steady-state target cleavage rate [2]
UCCACCUACAGCUUGCUUAGUAUUUAGUUA,1.16 ± 0.05,0.0305 ± 0.0053
AGGACCUACAGCUUGCUAUAGUAUUUAGUUA,0.137 ± 0.037,–
AGGCCCUACAGCUUGCAUAGUAUUUAGUUA,1.15 ± 0.058,0.115 ± 0.018
UGGACCUACAUCUUGCAUAGUAUUUAGUUA,1.38 ± 0.043,0.0737 ± 0.012
AGGACCUUCAGCUUGCAUUGUAUUUAGUUA,0.966 ± 0.031,0.0424 ± 0.01
UCGUCCAACAGCUUGCAUAGUAUUUAGUUA,1.4 ± 0.044,0.0771 ± 0.014
UCCUCCUACAGCUUGCAUAGUUAUUAGAAA,0.0862 ± 0.022,–
ACGAGCUACAGCUUGCAUAGUAUUUAGUUA,1.54 ± 0.057,0.094 ± 0.016
UCGACCAACAGCUUGCAUAGUAAUUAGUUA,0.972 ± 0.041,0.0305 ± 0.0074
AGGACCUACAGCUUGCUUAGUAUUUAGUUA,1.43 ± 0.071,0.066 ± 0.015
AGGACCUACAGCUUGCAAUGUAUUUACAAA,0.0775 ± 0.019,–
UCCUGGAACAGCUGCAUAGUAUUUAGUUA,0.767 ± 0.044,0.00757 ± 0.0034
UCGACCUACAGCUUGCAUACAAUUUAGUUA,0.0219 ± 0.0076,0.00334 ± 0.0025
UCCUGGAUGUCCUUGCUAUGUAUUUAGUAA,0.00637 ± 0.0038,–
UCCACCUUCAGCUUGGAUAGUAUUUAGUUA,1.15 ± 0.033,0.0456 ± 0.0083
UGCACCUACAGGUUGCAUAGUAUUUAGUUA,0.859 ± 0.15,0.0244 ± 0.0052
UCGACCUACAGCUUGCAUAGUAUUUUGUUA,0.921 ± 0.043,0.0471 ± 0.0091
UCCUGGUACAGCUUGCAAAGUAUUAAGUUA,0.35 ± 0.049,0.0147 ± 0.0043
UGGACCUACAGCUUGCAUAGUAUUUAGUAA,1.11 ± 0.064,0.0627 ± 0.014
UGGACCUAGAGCUUGCUUAGUAUUUAGUUA,1.18 ± 0.095,0.0321 ± 0.0069
UCGACCUAUAGCUUGCAUAGUAUUUAGUUA,1.04 ± 0.055,0.0703 ± 0.014

Sequence,pre-steady-state target cleavage rate [1],pre-steady-state target cleavage rate [2]
UCCUGGAUCAGCUUGCAUUGUUUUUAGUUA,0.0337 ± 0.0067,0.00759 ± 0.0022
UCCUCCUUCAGCUUGGAUAGUAUUUAGUUA,1.19 ± 0.041,0.0358 ± 0.0057
UCCUGGAUGUGCUUGCAUAGUAUUUUGAAA,0.0177 ± 0.0092,0.00406 ± 0.0024
UCCUGCUUCAGCUAGCAUAGUAUUUAGUUA,1.32 ± 0.056,0.0109 ± 0.0042
UGGACGUACAGCUUGCUUAGUAUUUAGUUA,1.37 ± 0.069,0.0454 ± 0.0082
UCCAGGAACAGCUUGCAUAGUAUUUACAAA,0.328 ± 0.041,0.00665 ± 0.0019
UCCUCGAUCAGCUUGCAUAGUAUUUAGUUA,1.58 ± 0.056,0.0718 ± 0.013
UCCUGUUACAGCUUGCAUAGUAUUUAGUUA,1.28 ± 0.058,0.0747 ± 0.013
UCCUGGAUGUCGAACCAUAGAUUUAGUUA,< 0.0001,–
UGGACCUACAGCAUGCAUAGUAUUUAGAAA,0.5 ± 0.061,0.00651 ± 0.0026
AGGACCUACAGCAUGGAUAGUAUUUAGUUA,1.57 ± 0.086,0.0502 ± 0.0089
UGGACCUACAGCUUGCAUAGUAUUUAUUA,0.126 ± 0.015,0.00594 ± 0.0034
UCCUGCUACAGGUUGCAUAGUAUUUACAAA,0.117 ± 0.028,–
UGGACCUACAGCAUGCAUAGUAUUUAGUUA,1.38 ± 0.078,0.0549 ± 0.011
UCCUGCUACAGCUAGCAUAGUAUUUACAAA,0.234 ± 0.049,–
CGGACCUACAGCUUGCAUAGUAUUUAGUUA,0.743 ± 0.028,0.06 ± 0.0088
UGUACCUACAGCUUGCAUAGUAUUUAGUUA,1.34 ± 0.049,0.0875 ± 0.013
UCCUGGAACAGCUUGCAAAGUAUUUUCAAA,0.0876 ± 0.018,0.00328 ± 0.002
UCCACCAACAGCUAGCAUAGUAUUUAGUUA,0.97 ± 0.033,0.0197 ± 0.0045
UCCUCGUACAGCUUGCAUAGUAAUUAGUUA,0.952 ± 0.032,0.029 ± 0.007
UCCUCCUUCAGCUUGCAAAGUAUUUAGUUA,1.16 ± 0.041,0.0323 ± 0.0072

Sequence,pre-steady-state target cleavage rate [1],pre-steady-state target cleavage rate [2]
UCCUGCACAGCUUGCAUAGUAUUUAGUUA,1.34 ± 0.073,0.0804 ± 0.018
UGGACCAUGAGCUUGCAUAGUAUUUACAAA,0.159 ± 0.021,0.00423 ± 0.0026
UCCUCGUACAGCUUGGAUAGUAUUUAGUUA,1.22 ± 0.062,0.0636 ± 0.011
UGGAGGAACAGCUUGCAUAGUAUUUAGUAA,0.754 ± 0.05,0.0519 ± 0.012
UGGACCUACAGCUUGCAUAGUAUUUACUUA,0.24 ± 0.021,0.0361 ± 0.0058
AGAACCUACAGCUUGCAUAGUAUUUAGUUA,1.43 ± 0.047,0.0851 ± 0.013
UCCUGCAACAGCUUGCAUAGAAUUUAGUUA,0.492 ± 0.048,0.0261 ± 0.0079
UCCACCUACAGCUUGCGUAGUAUUUAGUUA,1.26 ± 0.049,0.0423 ± 0.0094
UGGACCUGACAGCUUGCAUAGUAUUUAGUUA,1.56 ± 0.12,0.0824 ± 0.017
UCGACCUACAGCUGCAUAGUAUUUAGUUA,1.3 ± 0.079,0.00665 ± 0.0025
UCCUGGAACAGCUUGCUAUGUAUUUAGUAA,0.0313 ± 0.0087,0.00333 ± 0.002
AGGACCUACAGCUUGGCAUAGUAUUUAGUUA,1.17 ± 0.17,0.0407 ± 0.0099
UCGACCUACAGCAAGCAUAGUAUUUAGUAA,0.818 ± 0.066,0.00275 ± 0.0026
UCCUGGAUCAGCAUUGCAUAGUAUUUAGUUA,0.875 ± 0.036,0.0165 ± 0.0047
UCCUCCUACAGCUAGCAUAGUAUUUAGUUA,0.838 ± 0.03,0.016 ± 0.0034
UCCUGGAAGAGCUUGCAUAGUAUUUACAAA,0.0945 ± 0.02,–
UCCUGCGACAGCUUGCAUAGUAUUUAGUUA,1.19 ± 0.06,0.0863 ± 0.017
UCCUGGAUCAGCUUGCAUAGAAUUUAGUUA,0.258 ± 0.028,0.0291 ± 0.0088
AUGACCUACAGCUUGCAUAGUAUUUAGUUA,1.06 ± 0.03,0.0859 ± 0.013
